Bioassay records deposited in PubChem BioAssay by National Center for Advancing Translational Sciences (NCATS).
The list is not random: actives were taken first. Their share in the collection is about 10%.
MCF10A rereplic – induces DNA re-replication in MCF 10a normal breast cells | 2.9% of 350,000 active | AID 624296 | MCF 10A DNA re-replication, Hoechst nuclear intensity, 48 h | Potency, µM (doses to about 46.1 µM), without a hit: at the highest dose activity, positive = re-replication, actives largely listed as activators; note: % of control where 0% means no effect; nearly all actives have a fitted effect of over 50% in size
VP16 counter – inhibits Gal4-VP16 luciferase reporter, ROR gamma counter-screen; AID 2546; 3.5% of 310,000 active; Drosophila S2 Gal4-VP16 UAS-luciferase, luminescence, 20 h; Potency, µM (series often up to 53.6 µM), for the others: at the highest dose activity, negative = inhibition, most hits filed as inhibitors;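 note: Gal4-VP16 expression switched on by copper sulfate through the metallothionein promoter; % is set by controls: 0 for no effect and ±100 for the full control effect; nearly all actives have a fitted effect of over 50% in size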
ELG1 repair inh – inhibitors of ELG1-dependent DNA repair in HEK293T cells; 2.3% of 330,000 active; HEK293T ELG1-luciferase reporter, luminescence, 16 h; DNA damage induced by 5-fluorouridine; Potency, µM (series often up to 46.1 µM), for the others: at the top dose activity change, negative = inhibition, usual class: inhibitors; note: % is set by controls: 0 for no effect and ±100 for the full control effect; nearly all actives have a fitted effect of over 55% in size
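Overnight (16 hr) co-exposure of 2,000 cells/well to 5-fluorouridine and compound at 37 °C preceded detection. Luciferase was quantified via ONE-Glo luminescence; loss of signal denotes inhibition.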
SW480 rerep – DNA re-replication induction in SW480 cells | Potency, µM (top dose mostly 46.1 µM), for the others: top-dose re-replication activation, actives largely listed as activators | 1.8% of 340,000 active | AID 624297 | SW480 DNA re-replication, Hoechst DNA content imaging, 48 h; note: % of control where 0% means no effect; nearly all actives have a fitted effect of over 55% in size
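Image-based read-out: total Hoechst fluorescence of nuclei (405 nm excitation, 500-530 nm emission), with hits raising the fraction of high-intensity nuclei. SW480 colon cells incubated 48 hr with compounds at 37 C.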
RORgamma inh – blocks mouse ROR gamma transcriptional activity; Drosophila S2 Gal4-RORgamma UAS-luciferase reporter, 20 h; 5.4% of 310,000 active; AID 2551; Potency, µM (series often up to 53.6 µM), without a hit: at the top dose activity change, negative = inhibition, actives largely listed as inhibitors; note: % is set by controls: 0 for no effect and ±100 for the full control effect; nearly all actives have a fitted effect of over 60% in size
Target sequence (P51450 whole entry, looked up, the tested form may be a part): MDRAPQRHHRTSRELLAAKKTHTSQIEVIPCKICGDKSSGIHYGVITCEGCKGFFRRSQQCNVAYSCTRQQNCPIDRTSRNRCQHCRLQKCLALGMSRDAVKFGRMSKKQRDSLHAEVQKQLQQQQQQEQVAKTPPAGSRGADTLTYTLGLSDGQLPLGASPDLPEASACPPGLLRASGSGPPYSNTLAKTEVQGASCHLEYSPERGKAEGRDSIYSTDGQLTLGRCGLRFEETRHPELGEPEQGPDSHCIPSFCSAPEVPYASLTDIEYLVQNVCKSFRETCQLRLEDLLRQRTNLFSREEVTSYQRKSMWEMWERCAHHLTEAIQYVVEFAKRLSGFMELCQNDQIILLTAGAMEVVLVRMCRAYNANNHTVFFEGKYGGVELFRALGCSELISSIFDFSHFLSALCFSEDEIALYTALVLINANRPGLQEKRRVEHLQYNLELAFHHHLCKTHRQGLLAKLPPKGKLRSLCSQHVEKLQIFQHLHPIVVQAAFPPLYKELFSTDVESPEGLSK
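Stably transfected Drosophila Schneider cells are the test system, with ROR gamma fused to Gal4 and luciferase under UAS control; luminescence is read after 20 hr of 700 uM copper sulfate induction at ambient temperature.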
* = called active by the depositor; [ ] = remark or other dose. Calls come from the whole dose curve; as a rule, active = well fitted curve in the direction sought with a large enough effect; inconclusive = small, poorly fitted or top-dose-only effect, or another doubt; inactive = no such curve, though single readings can be large; an effect the other way counts as inactive or inconclusive. Potency is the fitted concentration of half-maximal effect.

For COc1ccc(-c2cc(C(F)F)n3ncc(C(=O)N4CCN5CCCC5C4)c3n2)cc1 (stereo unspecified) the results were MCF10A rereplic 8%, VP16 counter -6%, ELG1 repair inh inconclusive, SW480 rerep 17% and RORgamma inh 0%.
Screening COc1ccc(NC(=O)c2c(-c3ccccc3Cl)noc2C)c(OC)c1 returned MCF10A rereplic 6%, VP16 counter 0%, ELG1 repair inh 18µM*, SW480 rerep -1% and RORgamma inh -19%.
`CCOc1ccc(Br)cc1/C=N/NC(=O)c1ccncc1` gave MCF10A rereplic inconclusive, VP16 counter 5%[0.365 µM], ELG1 repair inh 0%, SW480 rerep 4% and RORgamma inh inconclusive.
Screening Oc1ccccc1-c1nnc(COc2ccccc2)o1 returned MCF10A rereplic -4%, VP16 counter inconclusive, ELG1 repair inh inconclusive, SW480 rerep 12% and RORgamma inh 10µM*.
`Cc1cccc(NC(=S)NC(=O)C2CC2)c1` gave VP16 counter inconclusive, ELG1 repair inh inconclusive and RORgamma inh 7.9µM*.
`O=C(CSCc1ccccc1)N/N=C/c1ccc(OCC(=O)N2CCCCC2)cc1` gave MCF10A rereplic 25%, VP16 counter -16%, ELG1 repair inh -20%, SW480 rerep -12% and RORgamma inh 38%.
For Cc1nc(C)c(C(=O)NNS(=O)(=O)c2ccc3ccccc3c2)s1 the results were MCF10A rereplic -6%, VP16 counter 1µM*, ELG1 repair inh -19%, SW480 rerep 6% and RORgamma inh inconclusive.
`CCOc1ccc(C(=O)CC(NCc2cccs2)C(=O)O)cc1` (stereo unspecified) gave MCF10A rereplic inconclusive, VP16 counter 13µM*, ELG1 repair inh 8%, SW480 rerep inconclusive and RORgamma inh 4.5µM*.
For CCc1nn(-c2ccccc2)c2c1-c1cc(OC)c(OC)cc1C1(N2)C(=O)Nc2ccccc21 (stereo unspecified) the results were MCF10A rereplic 21µM*, VP16 counter -8%, ELG1 repair inh 21µM*, SW480 rerep inconclusive and RORgamma inh 19%.
Cn1c(=O)c([N+](=O)[O-])c(NCc2ccc3c(c2)OCO3)c2ccccc21 was read as MCF10A rereplic 5%, VP16 counter -1%, ELG1 repair inh -13%, SW480 rerep -2% and RORgamma inh inconclusive.
Screening COCCNC(=O)C(=O)NCC1OCCN1S(=O)(=O)c1cc(F)ccc1F (stereo unspecified) returned MCF10A rereplic 0% and SW480 rerep -4%.
Screening COc1ccc(/C=N/NC(=O)c2[nH]c3ccc(Cl)cc3c2-c2ccccc2)c(C(=O)O)c1OC returned MCF10A rereplic inconclusive, VP16 counter -5%, ELG1 repair inh 11%, SW480 rerep 13% and RORgamma inh -8%.
`CCOc1ncccc1C(=O)NCC(c1ccccc1)N(C)C` (stereo unspecified) gave MCF10A rereplic 0%, VP16 counter -8%, ELG1 repair inh 7%, SW480 rerep 1% and RORgamma inh 0%.
`C=CCn1c(CCCOc2ccc(Cl)cc2Cl)n[nH]c1=S` gave MCF10A rereplic inconclusive, VP16 counter 5.6µM*, ELG1 repair inh 17%, SW480 rerep -35% and RORgamma inh 3.5µM*.
For CC(C)CN(CCNC(=O)CN1N=C(c2ccc(Cl)cc2)CCC1=O)CC(C)C the results were MCF10A rereplic -7%, VP16 counter 2%, ELG1 repair inh -4%, SW480 rerep -2% and RORgamma inh 2%.
O=C(CSc1nnc(SCc2ccccc2)s1)N/N=C/c1c[nH]c2ccccc12 was read as MCF10A rereplic inconclusive, VP16 counter inconclusive, ELG1 repair inh inconclusive, SW480 rerep -10% and RORgamma inh 8.9µM*.
`C=CCn1c(SCc2c(C)noc2C)nc2sc3c(c2c1=O)CCCCC3` gave MCF10A rereplic inconclusive, VP16 counter 5%, ELG1 repair inh inconclusive, SW480 rerep 13% and RORgamma inh -36%.
`CCOC(=O)N1CCN(C(=S)NC(=O)c2nn(C)cc2Br)CC1` gave MCF10A rereplic -4%, VP16 counter inconclusive, ELG1 repair inh 10%, SW480 rerep 0% and RORgamma inh 18µM*.
For NC(=O)CC(NC(=O)Cc1ccc(Cl)cc1)c1ccc(NC2CC3CCC2C3)c([N+](=O)[O-])c1 (stereo unspecified) the results were MCF10A rereplic -10%, VP16 counter -5%, ELG1 repair inh -7%, SW480 rerep -29% and RORgamma inh 43%.
CC(=O)OC1C=C[C@@H](OC(C)=O)C1 (stereo partly specified) was read as VP16 counter -8% and RORgamma inh 2%.
For C[C@H](CO)N1C[C@H](C)[C@@H](CN(C)S(=O)(=O)c2ccc(F)cc2)Oc2ccc(NS(=O)(=O)c3cccs3)cc2C1=O the results were MCF10A rereplic 0%, ELG1 repair inh -15% and SW480 rerep 12%[9.22 µM].
Cn1c(-c2ccccc2)c(O)c(=O)c2ccccc21 was read as VP16 counter 1%[10 µM] and RORgamma inh -9%[10 µM].
`Cc1ccc(-c2ccc(/C=N/O)o2)cc1[N+](=O)[O-]` gave MCF10A rereplic -2%, VP16 counter inconclusive, ELG1 repair inh inconclusive, SW480 rerep -2% and RORgamma inh -43%.
`Nc1cc(N)nc(SCCOc2ccccc2)n1` gave MCF10A rereplic 14%, VP16 counter 2%, ELG1 repair inh inconclusive, SW480 rerep 0% and RORgamma inh inconclusive.
`C=CCNC(=S)Nc1sc2c(c1C(=O)OCC)CC(C)(CC)OC2` (stereo unspecified) gave MCF10A rereplic 1%, VP16 counter inconclusive, ELG1 repair inh -13%, SW480 rerep 20% and RORgamma inh 2.8µM*.
COc1ccc(CCNC(=O)c2cc(=O)c3ccc(C)cc3o2)cc1OC was read as MCF10A rereplic 5%, VP16 counter -10%, ELG1 repair inh 16µM*, SW480 rerep inconclusive and RORgamma inh 29%.
CCOCCCn1c(=NC(=O)c2cccs2)c(C#N)cc2c(=O)n3cccc(C)c3nc21 was read as MCF10A rereplic 9.2µM*, VP16 counter -14%, ELG1 repair inh 11%, SW480 rerep inconclusive and RORgamma inh -14%.
